# PubChem BioAssay (NCATS)
# Results filed as inconclusive are left out. The source made the active and inactive calls. The call rests on the fitted dose curve; in most records, active means well fitted curve in either direction with a large enough effect (not every such curve was filed as active); inconclusive means small, poorly fitted or top-dose-only effect, or another doubt; inactive means flat fitted curve, though single readings scatter.
# Assay: NFAT Signaling Pathway (AID 444);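 further: carbachol stimulus at about its EC50 of 1 µM final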
# Details: Jurkat NFAT-bla M1, carbachol, beta-lactamase ratio, 5 h; at 17.2 µM (top of the series) unless noted
# Summary of the method: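 Read-out: CCF4 FRET ratio (460 nm/530 nm) after 1 h RT dye loading, used for %activity and AC50 from titration series. Cells: Jurkat NFAT-β-lactamase/M1 line, treated with compound plus 1 uM carbachol for 5 h, 37 °C.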
# On the % scale 0 is the no-effect control and ±100 the full control effect.
row,SMILES,"activity change, negative = inhibition"
1,Cc1ccc(-n2ncc3c(NCc4ccc5c(c4)OCO5)ncnc32)c(C)c1,8.44% (inactive)
2,Cc1ccc(OCC(O)CNS(=O)(=O)c2ccccc2C(=O)O)cc1 (stereo not drawn),6.08% (inactive)
3,CCC[C@@H]1C[C@@H](C(=O)N[C@H]([C@@H](C)O)[C@H]2O[C@H](SC)[C@H](O)[C@@H](O)C2O)N(C)C1 (stereo partly drawn),8.75% (inactive)
4,COc1ccc(-c2nn3c(C4CCCCC4)nnc3s2)cc1OC,-3.44% (inactive)
5,O=C(CCC1CCCC1)N1CCC(N2CCN(c3ccccc3)CC2)CC1,-29.5% (inactive)
6,CCOC(=O)C1CCN(c2nc3ccccc3nc2C(C#N)C(=O)OC(C)C)CC1 (stereo not drawn),8.02% (inactive)
7,Cc1c(C2Nc3ccccc3NC3=C2C(=O)CC(C)(C)C3)cnn1C (stereo not drawn),-5.95% (inactive)
8,COc1ccc(OCC(O)Cn2c(Nc3cccc(C)c3)nc3c2c(=O)n(C)c(=O)n3C)cc1 (stereo not drawn),8.48% (inactive)
9,CC(C)(C)n1cnc2cc(NS(=O)(=O)c3ccc(Br)cc3)ccc21,-27.1% (inactive)
10,Cc1cc(N/C=C/C(=O)c2cccc3ccccc23)no1,-3.82% (inactive)
11,COc1cccc(N2CCN(c3ncnc4c3[nH]c3ccccc34)CC2C)c1 (stereo not drawn),-139% (active)
12,COC(=O)c1ccn(C(=O)c2ccc(Cl)cc2)n1,-8.81% (inactive)
13,CCCn1c(SCC(N)=O)nc2c(c1=O)C1(CCCC1)Cc1ccccc1-2,-22.4% (inactive)
14,N#CC(C(=O)Nc1ccc(Cl)c(Cl)c1)=C1Nc2ccccc2N1,-3.6% (inactive)
15,CC(=NC1CCCC1)c1c(C)[nH]n(-c2nc3ccccc3s2)c1=O,-20.1% (inactive)
16,C=CCn1c(=S)[nH]c2nc3c(cc2c1=O)COC(C)(C)C3,5.11% (inactive)
17,CC1CCc2cc(F)cc3c(O)c(C(=O)NCC4CCCO4)c(=O)n1c23 (stereo not drawn),-19.9% (inactive)
18,CC1CCc2cc(F)cc3c(O)c(C(=O)Nc4cnccn4)c(=O)n1c23 (stereo not drawn),19.5% (inactive)
19,O=C1C(=O)N(Cc2cccnc2)C(c2ccccn2)/C1=C(/O)c1ccc(F)cc1 (stereo not drawn),3.79% (inactive)
20,CCCOc1ccc(N2C(=O)C3ON(c4ccccc4)C(c4ccc(O)c(OC)c4)C3C2=O)cc1 (stereo not drawn),10.7% (inactive)

row,SMILES,"activity change, negative = inhibition"
1,COc1ccc(Oc2nc3c(c(=O)n(C)c(=O)n3C)n2Cc2cccc(OC)c2)cc1,-3.53% (inactive)
2,Cc1cc(C)n(S(=O)(=O)Cc2ccccc2)n1,-1.74% (inactive)
3,C=CCOC(=O)C1=C(C)NC(SCC(=O)N(CC)CC)=C(C#N)C1c1ccccc1 (stereo not drawn),2.35% (inactive)
4,CCOc1ccc(CC2CC(=O)NC2=O)cc1 (stereo not drawn),-5.51% (inactive)
5,COc1cccc(C2=CC(c3ccccc3)n3nnnc3N2)c1 (stereo not drawn),-25.6% (inactive)
6,CC(C)c1[nH]c(=O)c(C#N)c2c1CSC(C)(C)C2,-5.85% (inactive)
7,Cn1c(=O)c2c(nc(Oc3ccc4c(c3)OCO4)n2Cc2ccc(Br)cc2)n(C)c1=O,-5.35% (inactive)
8,CNC(=O)c1cc2c(ccc3ccccc32)oc1=N,-5.77% (inactive)
9,CCC1(C)Cc2c(C#N)c(N)sc(=S)c2CO1 (stereo not drawn),-12.1% (inactive)
10,O=C(c1ccc2c3c(cccc13)C(=O)N(O)C2=O)N1CCCCC1,0.433% (inactive)
11,CCOC(=O)C1=C(C)N=C2SC(C)C(=O)N2C1c1ccc(C(=O)OC)cc1 (stereo not drawn),-15.8% (inactive)
12,Cc1ccc(Cn2ncc3c(N4CCN(c5ccc(C)cc5)CC4)ncnc32)cc1,-24.6% (inactive)
13,CCn1cc(C(=O)NCc2ccco2)c(=O)c2cc(F)c(N3CCN(C(=O)c4ccco4)CC3)cc21,-28.1% (inactive)
14,COc1cc(C2C(C#N)=C(N)Oc3cc(C)n(Cc4ccccn4)c(=O)c32)cc2c1OCO2 (stereo not drawn),-12.8% (inactive)
15,CCN1CCc2c(C#N)c(N3CCCCC3)nc(N3CCOCC3)c2C1,-1.02% (inactive)
16,CSc1nnc(C)c(=O)[nH]1,-8.38% (inactive)
17,CC1(C(=O)O)CCC(C(=O)NC2CCCCCC2)C1(C)C (stereo not drawn),-7.92% (inactive)
18,Cc1ccc(-c2nnc(-c3ccccc3)o2)cc1Br,-13.3% (inactive)
19,CCOc1ccc(S(=O)(=O)N(C)CCO)cc1-c1nc2c(C(C)(C)C)nn(C)c2c(=O)[nH]1,6.99% (inactive)

# Assay: Stat Signaling Pathway (AID 446);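 further: ME-180 cervical cancer cells given 40 pM IL-6 alongside compound; SIE-controlled beta-lactamase reporter measured as 460/530 nm FRET emission ratio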
# Details: ME-180 (cervical carcinoma) SIE beta-lactamase reporter, IL-6 stimulated, 5 h; at 17.2 µM (top of the series) unless noted
# Summary of the method: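 Normalization used AC90 stimulation (300 pM IL-6) and AC90 inhibition (125 nM pan-JAK inhibitor at 40 pM IL-6). The underlying signal is SIE-driven beta-lactamase in ME-180 cells after 5 h IL-6 exposure with compound.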
row,SMILES,"activity, negative = inhibition"
1,Cc1ccc(-n2ncc3c(NCc4ccc5c(c4)OCO5)ncnc32)c(C)c1,-19.8% (inactive)
2,Cc1ccc(OCC(O)CNS(=O)(=O)c2ccccc2C(=O)O)cc1 (stereo not drawn),4% (inactive)
3,CCC[C@@H]1C[C@@H](C(=O)N[C@H]([C@@H](C)O)[C@H]2O[C@H](SC)[C@H](O)[C@@H](O)C2O)N(C)C1 (stereo partly drawn),-0.0835% (inactive)
4,COc1ccc(-c2nn3c(C4CCCCC4)nnc3s2)cc1OC,16.5% (inactive)
5,O=C(CCC1CCCC1)N1CCC(N2CCN(c3ccccc3)CC2)CC1,9.85% (inactive)
6,CCOC(=O)C1CCN(c2nc3ccccc3nc2C(C#N)C(=O)OC(C)C)CC1 (stereo not drawn),-8.74% (inactive)
7,Cc1c(C2Nc3ccccc3NC3=C2C(=O)CC(C)(C)C3)cnn1C (stereo not drawn),14.2% (inactive)
8,COc1ccc(OCC(O)Cn2c(Nc3cccc(C)c3)nc3c2c(=O)n(C)c(=O)n3C)cc1 (stereo not drawn),-15.9% (inactive)
9,CC(C)(C)n1cnc2cc(NS(=O)(=O)c3ccc(Br)cc3)ccc21,-28% (inactive)
10,Cc1cc(N/C=C/C(=O)c2cccc3ccccc23)no1,-10.2% (inactive)
11,COc1cccc(N2CCN(c3ncnc4c3[nH]c3ccccc34)CC2C)c1 (stereo not drawn),-104% (active)
12,COC(=O)c1ccn(C(=O)c2ccc(Cl)cc2)n1,-10.2% (inactive)
13,CCCn1c(SCC(N)=O)nc2c(c1=O)C1(CCCC1)Cc1ccccc1-2,-8.32% (inactive)
14,N#CC(C(=O)Nc1ccc(Cl)c(Cl)c1)=C1Nc2ccccc2N1,-4.82% (inactive)
15,CC(=NC1CCCC1)c1c(C)[nH]n(-c2nc3ccccc3s2)c1=O,-8.78% (inactive)
16,C=CCn1c(=S)[nH]c2nc3c(cc2c1=O)COC(C)(C)C3,3.02% (inactive)
17,CC1CCc2cc(F)cc3c(O)c(C(=O)NCC4CCCO4)c(=O)n1c23 (stereo not drawn),1.8% (inactive)
18,CC1CCc2cc(F)cc3c(O)c(C(=O)Nc4cnccn4)c(=O)n1c23 (stereo not drawn),11.1% (inactive)
19,O=C1C(=O)N(Cc2cccnc2)C(c2ccccn2)/C1=C(/O)c1ccc(F)cc1 (stereo not drawn),0.323% (inactive)
20,CCCOc1ccc(N2C(=O)C3ON(c4ccccc4)C(c4ccc(O)c(OC)c4)C3C2=O)cc1 (stereo not drawn),-20% (inactive)

row,SMILES,"activity, negative = inhibition"
1,COc1ccc(Oc2nc3c(c(=O)n(C)c(=O)n3C)n2Cc2cccc(OC)c2)cc1,-2.94% (inactive)
2,Cc1cc(C)n(S(=O)(=O)Cc2ccccc2)n1,14.5% (inactive)
3,C=CCOC(=O)C1=C(C)NC(SCC(=O)N(CC)CC)=C(C#N)C1c1ccccc1 (stereo not drawn),-2.74% (inactive)
4,CCOc1ccc(CC2CC(=O)NC2=O)cc1 (stereo not drawn),-1.04% (inactive)
5,COc1cccc(C2=CC(c3ccccc3)n3nnnc3N2)c1 (stereo not drawn),-10.3% (inactive)
6,CC(C)c1[nH]c(=O)c(C#N)c2c1CSC(C)(C)C2,4.25% (inactive)
7,Cn1c(=O)c2c(nc(Oc3ccc4c(c3)OCO4)n2Cc2ccc(Br)cc2)n(C)c1=O,-4.55% (inactive)
8,CNC(=O)c1cc2c(ccc3ccccc32)oc1=N,13.1% (inactive)
9,CCC1(C)Cc2c(C#N)c(N)sc(=S)c2CO1 (stereo not drawn),-10.3% (inactive)
10,O=C(c1ccc2c3c(cccc13)C(=O)N(O)C2=O)N1CCCCC1,22.1% (inactive)
11,CCOC(=O)C1=C(C)N=C2SC(C)C(=O)N2C1c1ccc(C(=O)OC)cc1 (stereo not drawn),-8.28% (inactive)
12,Cc1ccc(Cn2ncc3c(N4CCN(c5ccc(C)cc5)CC4)ncnc32)cc1,-13.5% (inactive)
13,CCn1cc(C(=O)NCc2ccco2)c(=O)c2cc(F)c(N3CCN(C(=O)c4ccco4)CC3)cc21,-28.5% (inactive)
14,COc1cc(C2C(C#N)=C(N)Oc3cc(C)n(Cc4ccccn4)c(=O)c32)cc2c1OCO2 (stereo not drawn),-4.06% (inactive)
15,CCN1CCc2c(C#N)c(N3CCCCC3)nc(N3CCOCC3)c2C1,18.4% (inactive)
16,CSc1nnc(C)c(=O)[nH]1,14.8% (inactive)
17,CC1(C(=O)O)CCC(C(=O)NC2CCCCCC2)C1(C)C (stereo not drawn),10.5% (inactive)
18,Cc1ccc(-c2nnc(-c3ccccc3)o2)cc1Br,27.2% (inactive)
19,CCOc1ccc(S(=O)(=O)N(C)CCO)cc1-c1nc2c(C(C)(C)C)nn(C)c2c(=O)[nH]1,-3.41% (inactive)
